# Assay results from ChEMBL document CHEMBL3988442, “University of Dundee, Small-Polar-MMV Screening Library” (2021).
# The whole screen tested about 48,000 compounds, of which about 13,000 (27%) showed an effect of 50% or more. Some of the results follow.
# Tested on: Wolbachia pipientis
# Assay: Anti-Wolbachia Cell-Based Screen
# Format: functional
# Set-up: scale not given: in the data most compounds retested in dose-response had high values
# Conditions: 5 µM
row,Structure (SMILES),Percent Effect [%]
1,CC(C)n1c(C2CCCN(CC(N)=O)C2)nc2ccccc21 (stereo not given),-123.1
2,Cc1nc2cc(=O)[nH]n2c(C)c1CNC(=O)C(C)Cc1ccccc1 (stereo not given),-3.98
3,COc1ccc(NC(=O)Cn2ccc3c(=O)n(C)ccc32)cc1OC,174.8
4,CN1CCN(c2cccc(NC(=O)NCc3csc(N(C)C)n3)c2)C1=O,-9.852
5,CN1[C@@H](c2ccccc2)[C@@H](C(=O)NCC2CCOCC2)C[C@@]1(C)C(=O)O,-0.5583
6,Cc1ccc(N2CCCC3(CCCC(=O)N3)C2)nn1.O=C(O)C(F)(F)F (stereo not given),-15.09
7,Cn1cc(-c2ncc3c(c2C(=O)O)CCN(Cc2ccccn2)C3)cn1.O=C(O)C(F)(F)F.O=C(O)C(F)(F)F,106.1
8,CCOCCN1CCN(Cc2nnc(-c3occc3C)o2)CC1,-3.196
9,O=C(Nc1ccc(F)c(Br)c1)N1CCCC1,7.891
10,CCC(C)c1ccc(NC(=O)C2CCN(C(=O)COC)CC2)cc1 (stereo not given),-13.47
11,CN(C)CC(=O)N1CCC2(CC(=O)N(c3cccc(C#N)c3)C2)C1.O=C(O)C(F)(F)F (stereo not given),-15.58
12,COc1ccc2cc(C3CN(C(=O)COC(C)C)CCO3)ccc2c1 (stereo not given),-0.3239
13,Cc1csc(N(C)C(=O)C2CC(=O)N(CCc3ccccc3)C2)n1 (stereo not given),4.812
14,Cc1cc(C(=O)NC(C)c2nnn[nH]2)c2cccc(C)c2n1 (stereo not given),0.7589
15,Cc1cc(CN2CCC(CNC(=O)CN3CCCCCC3)C2)[nH]n1 (stereo not given),4.399
16,CN(C)[C@@H]1CN(Cc2ccco2)C[C@@H]2CCCO[C@@H]21.O=C(O)C(F)(F)F.O=C(O)C(F)(F)F,5.089
17,CS(=O)(=O)Cc1noc(CN(Cc2ccco2)c2ccccc2)n1,-3.718
18,CN(C(=O)COC1CCCCC1)C1CCN(CC2CCOC2)CC1 (stereo not given),-5.016
19,CC(C)n1ccnc1C1CCCN(c2cc(C(=O)NC3CC3)ccn2)C1 (stereo not given),11.95
20,Cc1nc(C)c2c(n1)CCN(C(=O)C1(C#N)CC1)CC2,-4.604
21,CC(C)=CCN1C[C@H]2CC[C@@H]1CN(C(=O)c1ccc(S(N)(=O)=O)cc1)C2,-17.62
22,CC(=O)N1N=C(c2ccco2)OC1C(=O)NCCc1ccc(F)cc1 (stereo not given),117.3
23,Cc1cccnc1NC(=O)C1CCN(C(=O)C(C)C)CC1,-2.993
24,COCC(=O)N1CC[C@H]2C[C@H](c3nc(C)no3)O[C@@H]2C1,4.349
25,CCN(CC)c1ccc(NC(=O)NCC2CCOC2)cn1 (stereo not given),10.55

row,Structure (SMILES),Percent Effect [%]
1,CC1(C)CC(N(Cc2cccnc2)Cc2cccc(F)c2)CC(C)(C)N1.O=C(O)CC(O)(CC(=O)O)C(=O)O,152.9
2,COc1cc(C2C3=C(COC3=O)Nc3[nH]nc(C)c32)cc(Br)c1O (stereo not given),6.444
3,COc1ccc(C2(NCc3noc(C4CC4)n3)CCOCC2)cc1,-5.013
4,CN1CCO[C@@H]2CN(C(=O)COc3cccc(Cl)c3)C[C@@H]2C1.O=C(O)C(F)(F)F,-8.699
5,CC(C)COC(C)C(=O)N1CCCCCC1 (stereo not given),-3.624
6,COC(=O)[C@@H]1C[C@H](NC(=O)c2cc(=O)[nH]c3ccc(C)cc23)CN1C,103.5
7,COc1ccc2c(c1)C1(CCN(Cc3ccncc3)CC1)N(C)CC2,-5.195
8,O=C(c1cccs1)N1CCC2(CC1)CC(Oc1ccccc1)CO2 (stereo not given),6.178
9,Cc1cc(C)n(-c2cc(N3CCN(C(=O)C(C)(C)C)CC3)nc(C)n2)n1,-2.343
10,O=C(c1cnco1)N1CCC(Cc2ccc3ncccc3c2)CC1,111
11,Cc1cc(C(=O)NS(=O)(=O)Cc2ccon2)c(C)o1,30.96
12,CC(=O)N1[C@H](Cn2cncn2)C[C@@H]2CN(Cc3nccs3)CC[C@@H]21,4.372
13,Cc1ccc(-c2nn(-c3cccc(F)c3)cc2CN(CCO)CCO)o1,2.921
14,O=C1N(Cc2cccc(F)c2F)CCCC1(O)CNCc1ccccn1 (stereo not given),-29.29
15,CC(C)c1nc(C2CCCN(C(=O)CCCn3cncn3)C2)no1 (stereo not given),2.854
16,CCN(CC)S(=O)(=O)c1cc(NC(=O)CCc2cscn2)ccc1C,-4.761
17,COc1c(CNCC(O)c2ccccc2)c(C(C)C)nn1C (stereo not given),92.93
18,CS(=O)(=O)N1CCC(Oc2ccc(C(=O)NC3CCCC3)cc2Cl)CC1,-48.27
19,Cc1cccc(-c2noc(CN3CCOCC3C)n2)c1 (stereo not given),119.9
20,Cc1cc(CN2CCN(CCOc3cccc(C#N)c3)CC2)no1,-1.661
21,CNC(=O)CN1CC[C@H]2CN(C(=O)c3ccc(C)cc3)C[C@H]2C1.O=C(O)C(F)(F)F,117
22,CCCn1nccc1C(=O)N1CCN(C(=O)C2CC2)[C@@H]2CS(=O)(=O)C[C@@H]21,17.33
23,O=C(N1CCC(O)(C(F)(F)F)C1)C1(c2ccc(Cl)cc2)CC1 (stereo not given),16.08
24,O=C(NCC1(O)COCCN(Cc2cccc(O)c2)C1)c1ccccn1 (stereo not given),141
25,Cc1csc(CN2CCC3(CC2)COC(COCC2CC2)C3)n1.O=C(O)C(F)(F)F (stereo not given),87.23

row,Structure (SMILES),Percent Effect [%]
1,Cc1cc(C(=O)N(C)Cc2cnn(C)c2)c(NC(=O)C(C)(C)C)s1,-6.693
2,Cc1ccc(CN2CCC3(CC2)CCN(Cc2ccoc2)CC3)cc1.O=C(O)C(F)(F)F.O=C(O)C(F)(F)F,17.41
3,CCOc1ncccc1C(=O)N1CCCC1c1c(C)nn(C)c1Cl (stereo not given),122.7
4,Cc1nc[nH]c1CN1CCCC(CNC(=O)c2ccc(N)nc2)C1 (stereo not given),-15.92
5,Cc1noc(CN(C)Cc2ccc3c(c2)OCO3)n1,95.73
6,CN(C)c1cncc(C2CCN(CCO)CC2)n1,-9.091
7,CC(C)Cc1cn(C2CCN(C(C)CC3CC3)CC2)nn1 (stereo not given),4.944
8,CC(C)N1CCCC(C(=O)NCc2noc(Cc3ccccc3)n2)C1 (stereo not given),-0.7063
9,O=C(NC1CC1)[C@H]1CC[C@@H]2[C@@H](CCN2Cc2ccsc2)O1,-0.273
10,CCCS(=O)(=O)N1CCC2(CC1)CC(=O)N(CCCc1ccccc1)C2,8.339
11,Cc1ccccc1-c1noc(CN2CCn3c(nnc3C3CC3)C2)n1,9.498
12,COC(=O)C(C)(C)NC(=O)C1CC(=O)N(C2CC2)C1 (stereo not given),103.7
13,CCCN(C1CCc2ccccc2C1)S(C)(=O)=O (stereo not given),-12.4
14,CCc1nc(CN2CCCC(NCc3nc4cccnc4[nH]3)C2)no1 (stereo not given),-2.824
15,COc1ccc(N2CCCC3(C2)CN(c2cccnc2)CCO3)cc1.O=C(O)C(F)(F)F (stereo not given),0.9473
16,c1ccc(CN2CCC3(CC2)Nc2ccccc2CO3)cc1,107.9
17,CCOc1ccccc1C(=O)N1CCn2c(nnc2C(F)(F)F)C1,-4.293
18,COc1cc2c(cc1OC)CCN(C(=O)Cn1nc(C)cc1C)CC2,0.6612
19,O=C(O)C(F)(F)F.O=C(O)C(F)(F)F.O=C(O)C(F)(F)F.O=C(O)c1c(-c2cncnc2)ncc2c1CCN(Cc1cccnc1)C2,96.39
20,O=C1CN(C(=O)C2CCCOC2)CCN1Cc1ccc(Cl)cc1 (stereo not given),-1.465
21,CCS(=O)(=O)Nc1cnn(Cc2cccc(Cl)c2)c1,132.7
22,O=S(=O)(C1CC1)N1CCc2ncnc(-c3ccsc3)c2CC1,-15.04
23,O=C1N(c2ccccc2)C[C@H]2CN(C3CCC3)CCN12,-7.27
24,COC1CCC(N(C)c2ccnc(N(C)C)n2)CC1 (stereo not given),2.902
25,Cc1cc(C)n(CC2CCCN2C(=O)CCCNc2ncccn2)n1 (stereo not given),-5.56

row,Structure (SMILES),Percent Effect [%]
1,Cc1csc2c(C3CCN(CCOc4ccccc4F)CC3)nc(C)n12,93.69
2,CCOC(=O)c1ccc(CNC(=O)c2ccc(C)nc2)o1,18.5
3,CC(O)CN1CCC(=O)N(Cc2ccccc2)Cc2ccccc21 (stereo not given),125.3
4,Nc1cc2c(nn1)CCN(C(=O)c1ccc(Oc3cccnc3)cc1)C2,5.491
5,CC(O)C(=O)N1CCC(c2nccn2Cc2cscn2)CC1 (stereo not given),-11.64
6,NC(=O)c1ccc(-n2ccnc2-c2cccc(O)c2)cc1N1CCCC1,-15.85
7,Cc1nccn1-c1ccc(N2CCC(NC(C)CC(C)C)CC2)cc1 (stereo not given),16.66
8,CCO[C@H]1CO[C@@]2(CCCN(Cc3nc(C)cs3)C2)C1.O=C(O)C(F)(F)F,-3.246
9,CN1CCCC1CNC(=O)CCCOCc1ccccc1 (stereo not given),-8.407
10,CCc1nnc(Nc2cc(C)nc(C3CCN(c4ccncn4)C3)n2)s1 (stereo not given),171.2
11,COc1cc(CNCc2c(C)nn(CC(C)C)c2N(C)C)ccn1,90.35
12,CNC(=O)COc1ccccc1CNCc1c(C)noc1C,-55.32
13,Cc1cc(=O)n2nc(Oc3ccc(Cl)c(C)c3)sc2n1,81.92
14,CCCn1cc(CNCC(c2ccc(C)s2)N2CCOCC2)cn1 (stereo not given),19.75
15,O=c1n(CCNc2cccc3ccccc23)nc2ccccn12,88.07
16,c1cc(-c2noc([C@@H]3CCCN3C3CCC3)n2)cc(N2CCCC2)n1,-5.247
17,COC(=O)N1CCCN(C(=O)c2cccc3cccnc23)CC1,-4.967
18,COC(=O)N1CCCCC1C(=O)N1CCC(c2ccncc2)CC1 (stereo not given),-8.744
19,CCNC(=O)NC(=O)CNC(C)(CC)c1nccs1 (stereo not given),7.409
20,CN1CCN(Cc2cnc3n2CCN(C(=O)N2CCCC2)C3)CC1,-14.55
21,CC(=O)c1cccc(NC(=O)CN2CCCCC2C)c1 (stereo not given),-9.973
22,COc1ccc(C2=CCN(C(=O)CN(C)CC(N)=O)CC2)cc1,-8.253
23,Cc1noc(C)c1CNC(=O)N1CCC(NS(C)(=O)=O)CC1,-20.1
24,CC(=O)N1CC2(CCN(C(=O)c3ccoc3)C2)C1,-7.067
25,COC(=O)[C@@H]1Cc2ncn(C)c2CN1S(=O)(=O)Cc1ccccc1,-8.847
